The panel holds about 83,000 compounds, 20% with a hit somewhere; the sample as a whole holds those more often.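 48-hour exposure, single concentration, 96-well plates; percent growth endpoint where 0 means no net growth. Active: below 10.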 Values without a mark were called inactive. Calls of active or inactive are those of the source.

For the first experiment, the system named is OVCAR-8 ovarian. Nature of the experiment: NCI-60 one-dose screen, 48 h (100 = growth as untreated, 0 = no growth, -100 = all killed). To be noted: 10 µM unless noted.
In the case of `C/C(Cc1ccc(Cl)cc1)=C(\c1ccc(OCCCN(C)C)cc1)c1ccc(OC(=O)Cc2ccccc2)cc1`, the growth was 113%.

Consider `COc1ccc(C(=O)/C=C/c2ccc(N3CCCCC3)cc2)cc1OC`, for which the growth is 92.8%.

As for `O=C1Nc2c(C(=O)O)cccc2/C1=N/c1n[nH]c(=S)s1`, the growth is 91%.

With `COC(=O)N1CC(Oc2ccccn2)C2CC1c1ccccc1O2` (configuration not stated), the growth was 98.7%.

As to `CN(CCCNC(=O)Cc1ccc2ccc3cccc4ccc1c2c34)CCCNc1cc(-c2ccc3ccccc3c2)nc2ccccc12`, the growth was -25.3% (active).

Regarding `CCOC(=O)C(=Cc1ccc(-c2ccccc2)cc1)C(=O)OCC`, the growth was 19.7%.

On to `COc1ccc(C(O)c2cc3c(N)c(C(=O)Nc4cccc(Cl)c4C)sc3nc2C)cc1` (configuration not stated), for which the growth was 10.1%.

For the molecule `Oc1ccc(/C=C/c2ccc(O)cc2)cc1`, the growth is 35.7%.

The test system of another experiment is OVCAR-5 ovarian. Described as above. Particulars: 10 µM unless noted.
Take `CCN(CC)CCN1C(=O)c2cccc3c(/C=C/CN4C(=O)c5cccc6cccc(c56)C4=O)ccc(c23)C1=O`: the growth is 94.4%.

As to `CCN1CCN(C(=O)[C@]23CC[C@@H](C)[C@H](C)[C@@H]2C2=CC[C@@H]4[C@@]5(C)C/C(=C/c6cccnc6)C(=O)C(C)(C)[C@@H]5CC[C@@]4(C)[C@]2(C)CC3)CC1`, the growth is 56.7%.

Take `COc1ccc(C2CC(c3cc(OC)c(OC)c(OC)c3)=NO2)cc1OCCCCOc1cc2c(cc1OC)C(=O)N1CCC[C@H]1C=N2` (some centres not stated): the growth is 17.9%.

In the case of `Cn1c(=O)c2[nH]c(SCC(=O)Nc3ccc(C(=O)/C=C/c4ccccc4Cl)cc3)nc2n(C)c1=O`, the growth was 101%.

Consider `CC1(C)N=C(N)N=C(N)N1c1cccc(CCc2ccccc2)c1`, for which the growth is 49.2%.

`O=C1c2ccccc2C(=O)c2c1c(C(=O)NCc1ccccc1)c1ccccn21`: the growth is 111%.

As for `CC1C(/C=N/NC(N)=S)C(C#N)(C#N)C1(C#N)C#N` (configuration not stated), the growth is 116%.

Take `NS(=O)(=O)c1ccc(-c2cc(-c3nnc(SCC(=O)Nc4ccc(C(=O)/C=C/c5ccc(Cl)cc5)cc4)n3-c3ccccc3)c3ccccc3n2)cc1`: the growth was 93.1%.

As for `CC1(C)CC[C@]2(C(=O)N[C@H](CO)Cc3ccccc3)CC[C@]3(C)C(=CC[C@@H]4[C@@]5(C)CCCNC(C)(C)[C@@H]5CC[C@]43C)[C@@H]2C1`, the growth is 101%.

As to `CCCCNc1cc(-c2cn[nH]c2-c2cc(C)cc(OC)c2)nc(-c2cccnc2)n1`, the growth was 85.3%.

In the case of `C/C(=N\O)[C@@H]1CC[C@]2(CO)CC[C@]3(C)[C@H](CC[C@@H]4[C@@]5(C)CCCNC(C)(C)[C@@H]5CC[C@]43C)[C@@H]12`, the growth was 88.5%.

For `CN(C)CCCC1(c2ccc(F)cc2)OCc2cc(-c3cc4ccccc4s3)ccc21` (configuration not stated), the growth is 55.8%.

On to `C=C(C)[C@@H]1CCC[C@]2(C(=O)O)CC[C@]3(C)[C@@H](CC[C@@H]4[C@@]5(C)C/C(=C/c6ccncc6)C(=O)C(C)(C)[C@@H]5CC[C@]43C)[C@@H]12`, for which the growth was 47.9%.

For the molecule `C=Cc1cnc(Nc2ccc(OC)cc2)nc1NCCCNC(=O)C1CCC1`, the growth is 48%.

With `Cc1ccc(CNc2ccc3nc(CCC(C)C)[nH]c3c2)cc1`, the growth is 101%.

Consider `O=c1ccc(=O)n(-c2nc(-c3ccc([N+](=O)[O-])cc3)cs2)[nH]1`, for which the growth was 102%.

Regarding `CC(=O)OC(c1ccccc1)C1CCOC1=O` (configuration not stated), the growth was 86.8%.

Regarding `Cc1ccc(-c2csc(N(C(=O)N3CCN(c4cc5c(cc4F)c(=O)c(C(=O)O)cn5C4CC4)CC3)c3ccccc3)n2)cc1`, the growth is 13.2%.

For the molecule `CCN1CCN(CC(=O)Nc2nc3ccc(NCc4ccc(F)cc4)cc3s2)CC1`, the growth is 94.8%.

Turning to `CCOC(=O)c1c(C)nc2c(c1N)CC(=O)N2Cc1ccc(OC)cc1`, the growth was 80.4%.

With `CCNC(=O)Oc1ccc(/C(=C(/C)Cc2ccc(OC)cc2)c2ccc(OCCN3CCCCC3)cc2)cc1`, the growth was 89.6%.

`C=C(C)[C@@H]1CCC[C@]2(C(=O)N3CCN(C)CC3)CC[C@]3(C)[C@@H](CC[C@@H]4[C@@]5(C)CC/C(=N\NC(=O)c6ccncc6)C(C)(C)[C@@H]5CC[C@]43C)[C@@H]12`: the growth is 80.1%.

As for `CCCCCCCCCCCCCOC(=O)c1c(C)[nH]c(/C=C2\N=C(c3ccc[nH]3)C=C2OC)c1C`, the growth was 44%.

For `COc1cccc(/C=C/C(=O)c2cccc(Nc3nc(Nc4ccccc4)nc(Nc4ccccc4)n3)c2)c1`, the growth was 89%.

As to `O=C(C1CCCCC1)[C@@H]1[C@]2(C(=O)NC3CCCCC32)[C@@H]2CCCN2[C@@]12C(=O)NC1CCC(Cl)CC12` (some centres not stated), the growth is -89.5% [100 µM] (active).

For the molecule `N#C/C(=C\c1ccc(-c2cccc(C(F)(F)F)c2)o1)c1ccccc1`, the growth was 96.9%.

With `COc1cc(C(=O)n2nc(N3CCOCC3)c3cc(-n4cccc4)ccc32)cc(OC)c1OC`, the growth was 98.3%.

As to `COC(=O)c1c2c(c(C)[n+]([O-])c1C)C(=O)C(NCc1ccc(OC)cc1)=CC2=O`, the growth was 53%.

For `CC1=C(CCC(C)NCc2ccc(OCCCN3CCCCC3)cc2)C(C)(C)CCC1` (configuration not stated), the growth is -49.8% (active).

As to `CN1CCN(CCCOc2cccc3nc(Nc4ccc(F)c(F)c4)ccc23)CC1`, the growth was -20.9% (active).

As to `CC1(C)CC[C@]23CC[C@]4(C)[C@H](CC[C@@H]5[C@@]6(C)C/C(=C/c7ccncc7)C(=O)C(C)(C)[C@@H]6CC[C@]54C)[C@H]2[C@H]1OC3`, the growth is 89.8%.

Turning to `C/C(Cc1ccc(Cl)cc1)=C(\c1ccc(OCCCN(C)C)cc1)c1ccc(OC(=O)Cc2ccccc2)cc1`, the growth is 105%.

On to `COc1ccc(C(=O)/C=C/c2ccc(N3CCCCC3)cc2)cc1OC`, for which the growth is 99.8%.

For `O=C1Nc2c(C(=O)O)cccc2/C1=N/c1n[nH]c(=S)s1`, the growth was 98%.

Turning to `COC(=O)N1CC(Oc2ccccn2)C2CC1c1ccccc1O2` (configuration not stated), the growth is 107%.

As to `CN(CCCNC(=O)Cc1ccc2ccc3cccc4ccc1c2c34)CCCNc1cc(-c2ccc3ccccc3c2)nc2ccccc12`, the growth was -88.2% (active).

As to `CCOC(=O)C(=Cc1ccc(-c2ccccc2)cc1)C(=O)OCC`, the growth was 71%.

With `COc1ccc(C(O)c2cc3c(N)c(C(=O)Nc4cccc(Cl)c4C)sc3nc2C)cc1` (configuration not stated), the growth is 35.5%.

With `Oc1ccc(/C=C/c2ccc(O)cc2)cc1`, the growth is 135%.
